# Test results published in PubChem BioAssay (Tox21).
# Records with an inconclusive call do not appear. Entries that show only a call come without a potency. A number with no mark means an inactive call. Activity calls are given as the source filed them. Unless noted, calls follow the shape of the dose curve; as a rule, active = well fitted curve in the direction sought with a large enough effect in the repeat runs; inconclusive = weak or mixed curves; inactive = no such curve, though single readings can be large; an effect the other way counts as inactive or inconclusive.
# What was measured:
# [1] = qHTS RealTime-Glo MT Cell Viability Assay in HEK293 cells - 8 hour (AID 1224887); also: top concentration of the series differs between compounds; nearly all actives have a fitted effect of over 50% in size
# In short: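 HEK293 cells mixed with RealTime-Glo reagents (NanoLuc plus cell-permeant prosubstrate) at 600 cells/well, preincubated 5 h at 37 C/5% CO2, then given 23 nL compound in DMSO. Nonlytic luminescence from viable cells was read at 0, 8, 16, 24, 32 and 40 h.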
# [2] = A CellTox Green Cytotoxicity Assay to monitor cytotoxicity in HEK293 cells - 16 hour (AID 1224888); also: nearly all actives have a fitted effect of over 35% in size
# In short: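 HEK293 cells premixed with CellTox Green dye were seeded at 600 cells/well and left 5 h at 37 C/5% CO2 before pin transfer of 23 nL compound in DMSO. Fluorescence from dye bound to dead-cell DNA was read during 40 h treatment.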
# [3] = qHTS RealTime-Glo MT Cell Viability Assay in HepG2 cells - 0 hour (AID 1224889); also: nearly all actives have a fitted effect of over 50% in size
# In short: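 Real-time, nonlytic viability: 600 HepG2 cells/well mixed with NanoLuc enzyme plus prosubstrate; 5 h settle, compound (DMSO) added by pintool; luminescence monitored over 40 h at 37 C.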
# [4] = A CellTox Green Cytotoxicity Assay to monitor cytotoxicity in HepG2 cells - 8 hour (AID 1224890); also: nearly all actives have a fitted effect of over 45% in size
# In short: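 HepG2 cells were seeded together with the CellTox Green dye at 600 cells/well, left 5 h at 37 C/5% CO2, then given compounds in DMSO. Fluorescence from dye bound to dead-cell DNA was read repeatedly over 40 h of treatment at 37 C.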
# [5] = qHTS assay to identify small molecule antagonists of the estrogen receptor alpha (ER-alpha) signaling pathway using the BG1 cell line in the presence of 0.1 nM 17-beta-estradiol - cell viability counter screen (AID 1259241); also: nearly all actives have a fitted effect of over 40% in size
# In short: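 Estradiol-stimulated (0.1 nM) VM7Luc4E2 cells exposed to compounds 22 hr; viability measured by fluorescence of cleaved CellTiter-Fluor substrate after 30 min.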
# [6] = qHTS assay to identify small molecule antagonists of the androgen receptor (AR) signaling pathway using the MDA cell line in the presence of 0.5 nM R1881 - cell viability counter screen (AID 1259242); also: nearly all actives have a fitted effect of over 45% in size
# In short: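 MDA-kb2 cells (human breast carcinoma, stably carrying MMTV-luciferase reporter) were exposed to compounds with 0.5 nM R1881 (final) for 16 hr at 37C, 0% CO2; viability then read as live-cell protease fluorescence (CellTiter-Fluor, 30 min) in the same wells.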
# [7] = target: Androgen receptor (Homo sapiens) (UniProt P10275); experiment: qHTS assay to identify small molecule antagonists of the androgen receptor (AR) signaling pathway using the MDA cell line in the presence of 0.5 nM R1881 (AID 1259243); also: nearly all actives have a fitted effect of over 50% in size; also: potency is read from the fitted curve at half-maximal effect
# In short: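 MDA-kb2 human breast carcinoma cells carrying an MMTV-luciferase reporter (AR- and GR-responsive) were plated, rested 5 hr at 37C, dosed with compounds, then stimulated with 0.5 nM R1881 (final) for 16 hr; luminescence was read after ONE-Glo.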
# [8] = target: Estrogen receptor (Homo sapiens) (UniProt P03372); experiment: qHTS assay to identify small molecule antagonists of the estrogen receptor alpha (ER-alpha) signaling pathway using the BG1 cell line in the presence of 0.1 nM 17-beta-estradiol (AID 1259244); also: nearly all actives have a fitted effect of over 50% in size
# In short: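 VM7Luc4E2 cells (endogenous full-length ER-alpha, stable 4xERE-luciferase) were grown 5 days in phenol red-free medium with charcoal-stripped FBS, then exposed 22 h at 37C to compounds plus 0.1 nM (final) 17beta-estradiol; ONE-Glo luminescence read-out.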
# [9] = qHTS assay to identify small molecule HDAC inhibitors (AID 1259364); also: nearly all actives have a fitted effect of over 45% in size; also: potency is read from the fitted curve at half-maximal effect
# In short: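 Wild-type HCT-116 cells were plated overnight, exposed to compounds for 2 h at 37 °C, then given HDAC-Glo class I/II luminogenic reagent for 30 min at room temperature before luminescence was read.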
# [10] = qHTS assay to identify small molecule phospholipidosis (PLD) inducers (AID 1259344; active = well fitted curve in the direction sought with a large enough effect; an effect the other way counts as inactive or inconclusive)
# In short: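 Fluorescent phospholipid staining (LipidTOX Red) measured by automated microscopy in fixed HepG2 cells after 24 h treatment; nuclei counterstained with Hoechst 33342; amiodarone as reference inducer.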
# Estrogen receptor (Homo sapiens), sequence (P03372 whole entry, looked up): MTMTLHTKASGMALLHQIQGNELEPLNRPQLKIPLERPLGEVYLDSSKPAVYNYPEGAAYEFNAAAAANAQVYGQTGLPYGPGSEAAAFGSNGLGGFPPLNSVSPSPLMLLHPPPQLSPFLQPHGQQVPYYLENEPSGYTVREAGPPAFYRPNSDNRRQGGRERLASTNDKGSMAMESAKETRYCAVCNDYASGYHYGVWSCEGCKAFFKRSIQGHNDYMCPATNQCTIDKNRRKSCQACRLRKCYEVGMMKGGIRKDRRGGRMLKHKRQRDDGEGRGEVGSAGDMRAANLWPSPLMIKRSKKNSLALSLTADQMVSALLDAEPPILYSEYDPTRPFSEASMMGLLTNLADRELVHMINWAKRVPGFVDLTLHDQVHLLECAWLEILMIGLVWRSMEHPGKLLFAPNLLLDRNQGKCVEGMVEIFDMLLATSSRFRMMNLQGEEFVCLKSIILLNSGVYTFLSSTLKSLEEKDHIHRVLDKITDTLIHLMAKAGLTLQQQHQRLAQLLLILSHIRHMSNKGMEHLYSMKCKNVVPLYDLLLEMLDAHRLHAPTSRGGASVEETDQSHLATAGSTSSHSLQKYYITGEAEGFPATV
# Androgen receptor (Homo sapiens), sequence (P10275 whole entry, looked up): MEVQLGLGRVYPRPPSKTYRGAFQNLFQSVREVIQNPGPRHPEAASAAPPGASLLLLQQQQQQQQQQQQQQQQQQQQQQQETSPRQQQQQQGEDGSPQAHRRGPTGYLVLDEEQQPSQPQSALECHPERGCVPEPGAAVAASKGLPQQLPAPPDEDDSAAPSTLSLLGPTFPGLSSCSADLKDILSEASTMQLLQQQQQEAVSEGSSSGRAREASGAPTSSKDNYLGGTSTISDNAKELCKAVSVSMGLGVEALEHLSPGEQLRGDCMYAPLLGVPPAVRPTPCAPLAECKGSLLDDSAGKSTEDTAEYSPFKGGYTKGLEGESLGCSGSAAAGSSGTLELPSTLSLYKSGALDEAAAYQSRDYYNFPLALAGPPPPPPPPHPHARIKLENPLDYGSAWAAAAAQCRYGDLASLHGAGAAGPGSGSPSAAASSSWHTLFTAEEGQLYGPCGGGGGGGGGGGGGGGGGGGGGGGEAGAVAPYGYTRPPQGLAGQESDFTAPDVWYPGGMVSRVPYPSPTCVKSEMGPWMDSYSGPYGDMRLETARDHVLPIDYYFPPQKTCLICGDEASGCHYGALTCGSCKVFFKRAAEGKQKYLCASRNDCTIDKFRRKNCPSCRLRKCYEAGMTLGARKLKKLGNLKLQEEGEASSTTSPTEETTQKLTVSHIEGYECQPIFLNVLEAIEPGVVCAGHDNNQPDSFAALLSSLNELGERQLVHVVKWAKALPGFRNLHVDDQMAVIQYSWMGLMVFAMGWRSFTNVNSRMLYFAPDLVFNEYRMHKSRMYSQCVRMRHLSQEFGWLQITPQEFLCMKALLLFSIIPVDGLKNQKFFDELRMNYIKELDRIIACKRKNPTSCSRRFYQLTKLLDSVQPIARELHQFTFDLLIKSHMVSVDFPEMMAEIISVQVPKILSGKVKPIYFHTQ
Structure (SMILES),outcome [1],Potency [2],Potency [3],Potency [4],outcome [5],outcome [6],Potency [7],outcome [8],Potency [9],Potency [10]
O=C(O)CCCCCCCCCC(=O)O,inactive,inactive,inactive,inactive,inactive,inactive,inactive,inactive,inactive,–
CC(C)CC(O)Cc1ccccc1 (configuration not stated),inactive,inactive,inactive,inactive,inactive,inactive,inactive,inactive,–,–
N#Cc1cc(NC(=O)C(=O)O)c(Cl)c(NC(=O)C(=O)O)c1,inactive,inactive,inactive,inactive,inactive,inactive,inactive,inactive,inactive,–
O=C1c2ccccc2C(=O)N1CO,inactive,inactive,inactive,inactive,inactive,inactive,inactive,inactive,inactive,–
Cc1ccc2cccnc2c1,inactive,inactive,inactive,inactive,inactive,inactive,inactive,inactive,inactive,–
CC(C)C(=O)Nc1cccc(C2CN3CCSC3=N2)c1 (configuration not stated),inactive,inactive,inactive,inactive,inactive,inactive,inactive,inactive,inactive,–
O=C(c1ccccc1)c1cccc(O)c1,inactive,inactive,inactive,inactive,inactive,inactive,27.7 µM (active),–,inactive,–
N[C@H]1C(O)O[C@H](CO)[C@@H](O)[C@@H]1O (some centres not stated),inactive,inactive,inactive,inactive,inactive,inactive,inactive,–,inactive,inactive
CC(CN1CC(=O)NC(=O)C1)N1CC(=O)NC(=O)C1 (configuration not stated),inactive,inactive,inactive,inactive,inactive,inactive,inactive,inactive,inactive,–
C=COCCCCO,inactive,inactive,inactive,inactive,inactive,inactive,–,inactive,–,–
CC[C@@]1(c2ccccc2)NC(=O)N(C)C1=O,inactive,inactive,inactive,inactive,inactive,inactive,–,inactive,–,inactive
O=C(O)Cc1ccccc1Oc1ccc(Cl)cc1Cl,inactive,inactive,inactive,inactive,inactive,inactive,–,inactive,–,inactive
Nc1ccc(C(=O)NCC(=O)O)cc1,inactive,inactive,inactive,inactive,inactive,inactive,–,inactive,inactive,inactive
CC1(C)S[C@@H]2[C@H](NC(=O)Cc3ccccc3)C(=O)N2[C@H]1C(=O)O (tested in a mixture with another compound),inactive,inactive,inactive,inactive,inactive,inactive,–,inactive,inactive,inactive
CN(C)CCc1c[nH]c2ccc(CS(=O)(=O)N3CCCC3)cc12,inactive,inactive,inactive,inactive,inactive,inactive,–,inactive,inactive,inactive
N#CC1(N)CCCCC1,inactive,inactive,inactive,inactive,inactive,inactive,–,inactive,–,–
C=CCOC(=O)CCCCCCCC,inactive,inactive,inactive,inactive,inactive,inactive,–,inactive,–,–
C[C@@H]1CCC[C@H](C)N1CCCC(O)(c1ccccc1)c1ccccn1 (some centres not stated),inactive,inactive,inactive,inactive,inactive,inactive,inactive,–,inactive,–
C/C(Cl)=C/CCl,inactive,inactive,inactive,inactive,inactive,inactive,inactive,–,inactive,–
COc1cc2nc(N3CCN(C(=O)C4CCCO4)CC3)nc(N)c2cc1OC (configuration not stated),inactive,inactive,inactive,inactive,inactive,inactive,–,inactive,3.35 µM (active),inactive
CCOC(=O)CC(C(C)=O)C(C)=O,inactive,inactive,inactive,inactive,inactive,inactive,–,inactive,inactive,–
CN(C)CCC[C@@]1(c2ccc(F)cc2)OCc2cc(C#N)ccc21,inactive,inactive,inactive,inactive,inactive,inactive,–,inactive,inactive,inactive
CC(=O)Nc1ccc(OCCOCCOc2ccc(NC(C)=O)cc2)cc1,inactive,inactive,inactive,inactive,inactive,inactive,–,inactive,–,inactive
CC(O)CCCCn1c(=O)c2c(ncn2C)n(C)c1=O (configuration not stated),inactive,inactive,inactive,inactive,inactive,inactive,–,inactive,inactive,inactive
O=P(O)(O)C(O)(Cc1cccnc1)P(=O)(O)O,inactive,inactive,inactive,inactive,inactive,inactive,–,inactive,inactive,inactive
CCCCCCCCCCCCCC(=O)OCC,inactive,inactive,inactive,inactive,inactive,inactive,–,inactive,–,–
CCN1CCN(C(=O)N[C@@H](C(=O)N[C@@H]2C(=O)N3[C@@H]2SC(C)(C)[C@H]3C(=O)O)c2ccccc2)C(=O)C1=O,inactive,inactive,inactive,inactive,inactive,inactive,–,inactive,inactive,inactive
